“And” between values parts separate entries of the source, which are not always exact repeats. Identical values can stand only once. A number with no mark means an inactive call. Records with an inconclusive call do not appear. The source made the active and inactive calls. Unless noted, calls come from the whole dose curve; as a rule, active = well fitted curve in the direction sought with a large enough effect; inconclusive = small, poorly fitted or top-dose-only effect, or another doubt; inactive = no such curve, though single readings can be large; an effect the other way counts as inactive or inconclusive.

Test [1] deals with Calcium and integrin-binding protein 1 (Homo sapiens) (UniProt Q99828). Nature of the test: Primary qHTS for Identification of Calcium Integrin Binding Protein 1 (CIB1) Competitor (AID 1508620). Note: potency is the fitted concentration of half-maximal effect. A digest of the protocol: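 CIB1-GST (1 uM final) and compound incubated 15 min at room temperature before adding FITC-alphaIIb peptide tracer (100 nM final). Competition for binding read by fluorescence polarization (ex 480, em 540) after another 15 min at room temperature.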

A short description of test [2]: Primary qHTS for small molecule stabilizers of the endoplasmic reticulum resident proteome: Secreted ER Calcium Modulated Protein (SERCaMP) assay (AID 1508630). Note: % is set by controls: 0 for no effect and ±100 for the full control effect. A digest of the protocol: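 GLuc-SERCaMP-expressing SH-SY5Y cells, pretreated 16 h with compound, are challenged with thapsigargin to empty ER calcium stores; after 4 h, coelenterazine is added directly to the medium and luminescence is imaged.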

Test [3] is described as follows: Primary qHTS for inhibitors of nuclear receptor binding SET domain protein 2 (NSD2) in an isogenic RCH-ACV NSD2 p.E1099K mutant (9B) (AID 1645876). Note: nearly all actives have a fitted effect of over 70% in size. Note: potency is the fitted concentration of half-maximal effect.
Test [4] addresses Single-stranded DNA cytosine deaminase (Homo sapiens) (UniProt Q9GZX7). Put plainly: Validation qHTS assay for inhibitors of Activation Induced Cytidine Deaminase (AID): AID signal (AID 1347429). Note: % is set by controls: 0 for no effect and ±100 for the full control effect. In short, it runs like this:
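FRET deamination assay: 1 uM AID (4/3x stock) with UDG, compound up to 114 uM, then 250 nM DJC20/DJC23 substrate (4x stock) for 4 hr at room temperature. NaOH added, 30 min; fluorescence read 540/590 nm.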

A short description of test [5]: Primary qHTS for inhibitors of La Crosse Virus (LACV) - induced cell death in SH-SY5Y cells (AID 1508616).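 Note: top concentration of the series differs between compounds; 0% = infected DMSO wells and 100% = uninfected DMSO wells; higher means more rescue of cells from virus-induced death.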 In short, it runs like this:
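SH-SY5Y cells (6000/well) plated 24 h, then given compounds by pin transfer and LACV at 0.01 MOI for 6 days at 37C. Viability measured by ATPLite luminescence, normalized to infected DMSO and uninfected DMSO.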
On the technique in general: In qHTS, concentration-response curves come from the screen itself.

For test [6], the target named is Calcium and integrin-binding protein 1 (Homo sapiens) (UniProt Q99828). Put plainly: Validation qHTS for Identification of Calcium Integrin Binding protein 1 (CIB1) Competitor (AID 1508618). Note: % is set by controls: 0 for no effect and ±100 for the full control effect. A digest of the protocol: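 CIB1-GST (1 uM final) in 5 mM HEPES pH 7.4, 125 mM NaCl, 5 mM CaCl2, 0.01% Tween20 was preincubated 15 min at room temperature with compound (up to 114 uM), then FITC-alphaIIb peptide (100 nM) added for 15 min; fluorescence polarization read.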

For test [7], the target named is Papain (Carica papaya) (UniProt P00784). Nature of the test: Primary qHTS assay for inhibitors of the protease papain (AID 1645873).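 Note: papain turnover of Z-FR-AMC read as the AMC fluorescence gain over 10 min; series mostly up to about 50 µM; % is set by controls: 0 for no effect and ±100 for the full control effect.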
Test [8] can be described thus: Primary qHTS for inhibitors of nuclear receptor binding SET domain protein 2 (NSD2) in an RCH-ACV wild type WT cells (2C) (AID 1645877). Note: nearly all actives have a fitted effect of over 70% in size. Note: potency is the fitted concentration of half-maximal effect.
The target of test [9] is Rap guanine nucleotide exchange factor 3 (Homo sapiens) (UniProt O95398). Put plainly: Confirmatory qHTS for agonist of cAMP-regulated guanine nucleotide exchange factor 3 (EPAC1) (AID 1645881).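 Note: EPAC1 catalysed release of BODIPY-GDP from Rap1B seen as fluorescence loss; 100% = effect of cAMP agonist control; nearly all actives have a fitted effect of over 75% in size.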
The target of test [10] is Rap guanine nucleotide exchange factor 4 (Homo sapiens) (UniProt Q8WZA2). Nature of the test: Confirmatory qHTS for agonist of cAMP-regulated guanine nucleotide exchange factor 4 (EPAC2) (AID 1645884).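 Note: nucleotide exchange releases bodipy-GDP from Rap1 and this lowers its fluorescence; % is set by controls: 0 for no effect and ±100 for the full control effect; nearly all actives have a fitted effect of over 65% in size.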
Test [11] is described as follows: A High-Content qHTS Against Drug Library for the Identification of Small Molecules that Inhibit DYT1 Early Onset Primary Dystonia-Associated Cell Pathology (AID 1645839; calls by dose curve; note: series mostly up to about 46 µM). In short, it runs like this:
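In this high-content image screen, delE TorsinA mislocalization in inducible Flp-In 293 cells is scored as %pathology, with cell count serving as the counterscreen. Compound exposure lasts 48 h under tetracycline induction in reduced-serum medium.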

Test [12] addresses Cytochrome P450 2C9 (Homo sapiens) (UniProt P11712). Put plainly: Cytochrome P450 family 2 subfamily C member 9 (CYP2C9) small molecule antagonists: luciferase biochemical (cell-free) qHTS assay (AID 1645842; active = well fitted curve in the direction sought with a large enough effect in the repeat runs; an effect the other way counts as inactive or inconclusive; note: nearly all actives have a fitted effect of over 55% in size; note: potency is the fitted concentration of half-maximal effect). In short, it runs like this: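 Luminescence, after 20 min with luciferin detection reagent, reflected CYP2C9 turnover during a 1 h NADPH-driven reaction at 37C. Enzyme-substrate mix contained 0.4% bovine serum albumin and was preincubated with compound 10 min at room temperature.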

For test [13], the target named is Cytochrome P450 2D6 (Homo sapiens) (UniProt P10635). Put plainly: Cytochrome P450 family 2 subfamily D member 6 (CYP2D6) small molecule antagonists: luciferase biochemical (cell-free) qHTS assay (AID 1645840; active = well fitted curve in the direction sought with a large enough effect in the repeat runs; an effect the other way counts as inactive or inconclusive; note: nearly all actives have a fitted effect of over 55% in size; note: potency is the fitted concentration of half-maximal effect). In short, it runs like this: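 P450-Glo luminescent screen: recombinant CYP2D6 enzyme–proluciferin substrate mix preincubated with compound 10 min at room temperature, then NADPH regeneration added for 1 h at room temperature. Detection reagent added for 20 min; luciferin light read as relative luminescence units.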

The target of test [14] is Calcium and integrin-binding protein 1 (Homo sapiens) (UniProt Q99828). Put plainly: Confirmatory qHTS for Identification of Calcium Integrin Binding Protein 1 (CIB1) Competitor (AID 1508617). Note: potency is the fitted concentration of half-maximal effect; nearly all actives have a fitted effect of over 65% in size. Conditions: CIB1 binding competition assay, biochemical qHTS. A digest of the protocol: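 Fluorescence polarization competition: CIB1-GST (1 uM final) in 5 mM HEPES pH 7.4, 125 mM NaCl, 5 mM CaCl2, 0.01% Tween20 preincubated 15 min RT with compound (up to 114 uM), then FITC-alphaIIb peptide (100 nM) added, 15 min RT.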

Sequence of Calcium and integrin-binding protein 1 (Homo sapiens) (Q99828 whole entry, looked up): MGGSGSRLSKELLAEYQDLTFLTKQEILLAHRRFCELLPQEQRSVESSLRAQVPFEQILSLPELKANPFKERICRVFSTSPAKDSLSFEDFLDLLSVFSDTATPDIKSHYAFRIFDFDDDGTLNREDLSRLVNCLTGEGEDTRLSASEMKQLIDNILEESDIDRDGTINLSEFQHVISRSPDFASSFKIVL
Sequence of Rap guanine nucleotide exchange factor 3 (Homo sapiens) (O95398 whole entry, looked up): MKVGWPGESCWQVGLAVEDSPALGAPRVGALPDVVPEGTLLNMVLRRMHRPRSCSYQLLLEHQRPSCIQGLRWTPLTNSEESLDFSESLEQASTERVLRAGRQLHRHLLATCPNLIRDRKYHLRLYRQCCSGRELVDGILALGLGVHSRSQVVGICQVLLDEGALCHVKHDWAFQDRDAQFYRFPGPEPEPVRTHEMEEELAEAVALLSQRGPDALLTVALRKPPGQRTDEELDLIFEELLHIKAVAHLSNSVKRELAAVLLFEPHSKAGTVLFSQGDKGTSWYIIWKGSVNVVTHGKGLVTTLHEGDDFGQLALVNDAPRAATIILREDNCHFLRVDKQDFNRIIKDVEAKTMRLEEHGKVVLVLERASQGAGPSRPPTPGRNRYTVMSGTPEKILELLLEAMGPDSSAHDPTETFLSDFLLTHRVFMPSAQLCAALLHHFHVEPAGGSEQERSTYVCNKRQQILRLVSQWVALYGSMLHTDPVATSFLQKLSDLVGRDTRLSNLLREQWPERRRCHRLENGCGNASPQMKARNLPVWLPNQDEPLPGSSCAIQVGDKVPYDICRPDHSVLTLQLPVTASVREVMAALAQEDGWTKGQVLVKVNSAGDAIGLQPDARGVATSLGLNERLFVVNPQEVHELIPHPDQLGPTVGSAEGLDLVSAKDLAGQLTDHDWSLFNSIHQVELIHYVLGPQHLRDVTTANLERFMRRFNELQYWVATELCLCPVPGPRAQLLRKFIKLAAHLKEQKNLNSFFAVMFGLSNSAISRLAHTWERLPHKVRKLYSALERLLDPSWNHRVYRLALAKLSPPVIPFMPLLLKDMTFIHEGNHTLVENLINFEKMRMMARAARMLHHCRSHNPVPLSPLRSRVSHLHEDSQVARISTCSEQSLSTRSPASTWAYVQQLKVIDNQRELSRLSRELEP
Sequence of Cytochrome P450 2D6 (Homo sapiens) (P10635 whole entry, looked up): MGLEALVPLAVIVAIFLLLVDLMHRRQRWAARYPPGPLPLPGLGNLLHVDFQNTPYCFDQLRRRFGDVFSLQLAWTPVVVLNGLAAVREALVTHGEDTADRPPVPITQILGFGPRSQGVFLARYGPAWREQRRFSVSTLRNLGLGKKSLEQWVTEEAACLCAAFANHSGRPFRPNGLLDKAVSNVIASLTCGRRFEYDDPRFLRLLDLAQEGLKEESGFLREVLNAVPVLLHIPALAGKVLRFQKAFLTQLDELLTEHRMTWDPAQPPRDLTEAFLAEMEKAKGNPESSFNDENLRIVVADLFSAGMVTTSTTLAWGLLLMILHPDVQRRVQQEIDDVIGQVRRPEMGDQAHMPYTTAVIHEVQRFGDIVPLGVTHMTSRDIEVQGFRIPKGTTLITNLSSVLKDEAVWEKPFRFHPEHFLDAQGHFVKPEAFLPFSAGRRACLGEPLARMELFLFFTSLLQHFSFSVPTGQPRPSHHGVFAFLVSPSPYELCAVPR
Sequence of Rap guanine nucleotide exchange factor 4 (Homo sapiens) (Q8WZA2 whole entry, looked up): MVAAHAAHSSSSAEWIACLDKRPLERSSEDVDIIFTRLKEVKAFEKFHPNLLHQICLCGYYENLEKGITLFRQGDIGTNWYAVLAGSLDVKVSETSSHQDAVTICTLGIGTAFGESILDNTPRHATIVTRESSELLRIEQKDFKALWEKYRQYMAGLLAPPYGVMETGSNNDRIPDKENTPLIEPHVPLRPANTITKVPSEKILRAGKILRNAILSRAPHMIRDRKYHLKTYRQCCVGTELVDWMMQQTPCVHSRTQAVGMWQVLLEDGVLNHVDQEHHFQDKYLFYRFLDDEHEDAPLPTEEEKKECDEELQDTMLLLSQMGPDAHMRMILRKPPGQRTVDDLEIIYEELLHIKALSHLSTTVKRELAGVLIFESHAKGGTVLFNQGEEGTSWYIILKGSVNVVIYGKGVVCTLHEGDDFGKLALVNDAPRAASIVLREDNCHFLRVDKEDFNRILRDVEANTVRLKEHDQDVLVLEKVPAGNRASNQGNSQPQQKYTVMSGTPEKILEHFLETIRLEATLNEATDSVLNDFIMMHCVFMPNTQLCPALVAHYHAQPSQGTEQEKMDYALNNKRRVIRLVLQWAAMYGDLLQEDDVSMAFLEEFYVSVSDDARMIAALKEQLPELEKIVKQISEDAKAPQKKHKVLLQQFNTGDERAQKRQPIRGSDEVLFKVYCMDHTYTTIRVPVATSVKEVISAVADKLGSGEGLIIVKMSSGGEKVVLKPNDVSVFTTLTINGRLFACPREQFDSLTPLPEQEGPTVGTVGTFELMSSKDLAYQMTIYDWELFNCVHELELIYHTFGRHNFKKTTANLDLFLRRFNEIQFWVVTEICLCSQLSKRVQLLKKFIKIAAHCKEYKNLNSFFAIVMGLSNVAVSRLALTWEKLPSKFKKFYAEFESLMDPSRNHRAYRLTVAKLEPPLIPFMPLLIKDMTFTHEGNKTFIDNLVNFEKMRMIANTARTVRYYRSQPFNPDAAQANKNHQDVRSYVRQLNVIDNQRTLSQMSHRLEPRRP
Sequence of Cytochrome P450 2C9 (Homo sapiens) (P11712 whole entry, looked up): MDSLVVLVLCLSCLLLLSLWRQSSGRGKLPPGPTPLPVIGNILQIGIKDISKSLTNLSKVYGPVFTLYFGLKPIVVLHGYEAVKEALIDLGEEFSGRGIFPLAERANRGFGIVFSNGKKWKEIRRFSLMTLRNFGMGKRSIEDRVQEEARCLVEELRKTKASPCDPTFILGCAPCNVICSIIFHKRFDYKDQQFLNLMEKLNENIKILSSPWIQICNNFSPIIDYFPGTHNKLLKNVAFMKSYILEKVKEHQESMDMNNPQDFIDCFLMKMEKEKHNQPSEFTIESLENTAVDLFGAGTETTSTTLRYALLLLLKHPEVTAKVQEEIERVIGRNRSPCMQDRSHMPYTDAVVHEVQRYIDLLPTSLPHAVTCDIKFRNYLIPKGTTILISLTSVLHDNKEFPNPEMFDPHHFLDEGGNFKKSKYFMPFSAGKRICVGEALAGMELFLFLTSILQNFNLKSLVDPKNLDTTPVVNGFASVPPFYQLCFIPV
Sequence of Single-stranded DNA cytosine deaminase (Homo sapiens) (Q9GZX7 whole entry, looked up): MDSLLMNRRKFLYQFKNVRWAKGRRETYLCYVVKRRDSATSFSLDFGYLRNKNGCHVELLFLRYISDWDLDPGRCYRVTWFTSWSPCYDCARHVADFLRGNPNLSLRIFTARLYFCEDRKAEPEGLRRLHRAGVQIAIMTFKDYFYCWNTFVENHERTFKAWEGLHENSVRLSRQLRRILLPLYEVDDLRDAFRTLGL
Sequence of Papain (Carica papaya) (P00784 whole entry, looked up, the tested form may be a part): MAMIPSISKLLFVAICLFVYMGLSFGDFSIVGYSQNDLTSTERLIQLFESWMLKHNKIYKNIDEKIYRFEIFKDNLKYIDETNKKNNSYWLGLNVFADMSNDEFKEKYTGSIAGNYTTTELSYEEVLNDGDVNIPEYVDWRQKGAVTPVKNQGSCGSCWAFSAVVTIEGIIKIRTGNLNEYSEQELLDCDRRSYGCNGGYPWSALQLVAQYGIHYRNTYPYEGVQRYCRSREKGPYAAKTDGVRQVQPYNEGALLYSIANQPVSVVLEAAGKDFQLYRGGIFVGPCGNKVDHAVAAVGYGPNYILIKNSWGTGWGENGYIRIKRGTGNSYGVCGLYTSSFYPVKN

Take `O=C(O)Cc1cc(I)c(Oc2ccc(O)c(I)c2)c(I)c1`: the Potency result in test [1] was “inactive”. The outcome in test [2] was inactive. For the same molecule, in [3], the Potency was 20.5 µM (active).
Take `Oc1ccc(/C=C/c2cc(O)cc(O)c2)cc1`: the outcome in test [4], in [5], in test [6], in test [2], in test [7] and in test [9] was inactive. The call in test [10] was inactive. Moreover, in [1], the Potency entry is “inactive”. Further, the Potency in test [3] was 9.34 µM (active); in test [8], 18.8 µM (active) and 11.8 µM (active).
Consider `O=C1CCC(c2ccccc2)(C2CCN(Cc3ccccc3)CC2)C(=O)N1` (stereo not drawn), for which, in [2], the result was inactive.
For the molecule `CC(=O)Oc1cccc2c1C(=O)c1c(OC(C)=O)cc(C(=O)O)cc1C2=O`, the molecule was called inactive in test [5], in test [2] and in test [11]. Also, the Potency entry in test [12], in [3] and in test [8] was “inactive” throughout.
As for `Nc1ccc(N=Nc2ccccc2)c(N)n1`, the outcome in test [5] and in test [2] was inactive. In addition, the Potency in [13] was 17.4 µM (active); in [12] it was 13.8 µM (active).
For `CN1C(=O)OC(C)(C)C1=O`, the Potency entry in test [13] is “inactive”.
As to `CNC(=O)[C@H](Cc1c[nH]c2ccccc12)NC(=O)[C@@H](CC(=O)NO)CC(C)C`, in test [2], the result was inactive. Also, the Potency result in test [3] was “inactive”.
Take `COc1ccc(C[C@H](C)NC[C@@H](O)c2ccc(O)c(NC=O)c2)cc1`: the Potency result in [1] was “inactive”.
Consider `NC[C@H]1O[C@H](O[C@H]2[C@H](O)[C@@H](O[C@H]3O[C@H](CO)[C@@H](O)[C@H](N)[C@H]3O)[C@H](N)C[C@@H]2N)[C@H](N)C[C@@H]1O`, for which the outcome in test [2] was inactive. Also, the Potency entry in test [3] and in [8] was “inactive” throughout.
In the case of `CCN(CC)CCOCCOC(=O)C(CC)(CC)c1ccccc1`, the Potency result in test [1] was “inactive”. Further, the Potency in test [13] was 3.01 µM (active).
For `CC(=O)Nc1ccc(NC(=S)NC(=O)c2ccc(C(C)(C)C)cc2)cc1`, in test [1], the Potency result is “inactive”. Moreover, the Potency in [3] was 1.83 µM (active); in test [8], 3.25 µM (active).
As for `CCCCC[C@H](O)/C=C/[C@H]1[C@H](O)CC(=O)[C@@H]1CCCCCCC(=O)O`, in [2], the activity change, negative = inhibition is -7.33% [at 3.88 µM]. The values for the Potency in test [3] and in test [8] were 0.0661 µM (active) and 20.9 µM (active), respectively.
`O=C1c2ccccc2C(=O)c2c1ccc(O)c2O`: the outcome in test [5] and in test [11] was inactive. Further, the results for the Potency in test [14] and in test [1] were 17.8 µM (active) and 35.5 µM (active), respectively.
As for `CCCCC(O)c1ccccc1` (stereo not drawn), in [13], the Potency result is “inactive”.
Take `O=C(O)Cc1nn(Cc2ccc(Br)cc2F)c(=O)c2ccccc12`: the outcome in test [2] was inactive.
As for `N#Cc1ccc2c(c1)N(CCCN1CCC(O)CC1)c1ccccc1S2`, the result in test [2] was inactive.
As to `O=C(O)c1ccc(NC2OC[C@@H](O)[C@H](O)[C@H]2O)cc1` (stereo partly drawn), the result in test [2] was inactive.
As to `O=C(O)CCC/C=C\C[C@@H]1[C@@H](/C=C/[C@@H](O)COc2cccc(Cl)c2)[C@H](O)C[C@@H]1O`, the activity change, negative = inhibition in test [2] was -16.6% [at 3.88 µM].
